Results on 27 molecules are retold here after PubChem BioAssay (NCATS).

Molecules are shown by their SMILES. Results filed as inconclusive are left out. A call without a number means that no potency is given here. Activity calls are given as the source filed them. The call rests on the fitted dose curve; in most records, active means well fitted inhibition curve with a large enough effect; inconclusive means small, poorly fitted or top-dose-only effect; inactive means flat fitted curve, though single readings scatter.
Potency means the concentration at half of the fitted maximal effect.

The first assay concerns HaCat. The experiment in a line: Cytotoxic Profiling of Annotated Libraries Using Quantitative High-Throughput Screening (AID 1296008). Further: nearly all actives have a fitted effect of over 60% in size. The conditions noted are these: Five cell lines viability, CellTiter-Glo ATP luminescence, 48-72 h; max response: hits give low values. The procedure, abridged:
(§1)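 Compounds were pin-transferred onto cells and incubated 48 or 72 hr at 37 degree Celsius, 95% humidity. CellTiter-Glo was added, plates sat 10 min at room temperature, then ATP-coupled luminescence was imaged as the viability read-out.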
In general terms: In ATP-based viability assays light output follows the ATP content of the culture.
On to `CCC1=C[C@@H]2CN(C1)Cc1c([nH]c3ccccc13)[C@@](C(=O)OC)(c1cc3c(cc1OC)N(C)[C@H]1[C@@](O)(C(=O)OC)[C@H](OC(C)=O)[C@]4(CC)C=CCN5CC[C@]31[C@@H]54)C2`, for which the molecule was called inactive.

Regarding `OC1(c2ccc(Cl)cc2)CCNCC1`, the result was inactive.

Consider `CCCCN(CCN(CCCC)C(=O)N1CCOCC1)C(=O)N1CCOCC1`, for which the outcome was inactive.

For the molecule `O=C(CCCl)NCc1ccccc1`, the outcome was inactive.

As to `Nc1ccc2cc3ccc(N)cc3nc2c1`, the Potency was 3.76 µM (active).

Take `CCN(CC)CC(=O)Nc1c(C)cccc1C(=O)OC`: the molecule was called inactive.

For the molecule `CCCCCCOC(=O)NC(=N)c1ccc(NCc2nc3cc(C(=O)N(CCC(=O)OCC)c4ccccn4)ccc3n2C)cc1`, the molecule was called inactive.

As for `CC1(C)OC(=O)Nc2ccc(Br)cc21`, the outcome was inactive.

Turning to `O=C(C1CCCCC1)N1CC(=O)N2CCCc3ccccc3C2C1` (configuration not stated), the call was inactive.

For the molecule `CC(Oc1c(Cl)cccc1Cl)C1=NCCN1` (configuration not stated), the call was inactive.

Turning to `CCN(CC)CC(=O)OCC(=O)[C@@]1(O)CC[C@H]2[C@@H]3CCC4=CC(=O)CC[C@]4(C)[C@H]3[C@@H](O)C[C@@]21C`, the outcome was inactive.

For `Cc1oc(-c2ccccc2)nc1CCC(=O)c1ccc(CC2SC(=O)NC2=O)cc1` (configuration not stated), the call was inactive.

Take `CCC(=O)O[C@]1(C(=O)COC)[C@@H](C)C[C@H]2[C@@H]3CCC4=CC(=O)C=C[C@]4(C)C3(F)[C@@H](O)C[C@@]21C` (some centres not stated): the molecule was called inactive.

Regarding `Cc1cnc(NS(=O)(=O)c2ccc(N)cc2)nc1`, the outcome was inactive.

With `COc1ccc2c(c1)c(CC(=O)OC/C=C(\C)CC/C=C(\C)CCC=C(C)C)c(C)n2C(=O)c1ccc(Cl)cc1`, the molecule was called inactive.

`COCCOCC(OC)OC`: the call was inactive.

The next assay has as its system KB-3-1. The assay is described as above. The settings on record: Five cell lines viability, CellTiter-Glo ATP luminescence, 48-72 h; max response: hits give low values. The essentials: as §1
As to `CC(=O)Oc1ccc(C2(c3ccc(OC(C)=O)cc3)Oc3ccccc3NC2=O)cc1`, the Potency was 18.4 µM (active).

In the case of `CCCCCCCCCCCCCCCCCCNC(=O)OC1CCN(C(=O)OC[C@H](COC(=O)N(Cc2cccc[n+]2CC)C(=O)c2ccccc2OC)OC)CC1`, the Potency was 6.51 µM (active).

Take `CN(C)C(=O)CNC(=O)Cc1ccccc1`: the result was inactive.

With `CCNC(=O)NCCCOc1cccc(CN2CCCCC2)c1`, the max response is -12.8% (inactive).

On to `COC(=O)c1c(Cl)c(Cl)c(C(=O)OC)c(Cl)c1Cl`, for which the max response is -7.26% (inactive).

For `c1ccc2occc2c1`, the max response is -9.71% (inactive).

Consider `C[C@H](CN1CCCC1)C(=O)c1ccc(C(F)(F)F)cc1`, for which the max response was 4.58% (inactive).

As to `CO[C@@H]1[C@@H](OC)[C@H](C)[C@@](O)(CC(=O)O)O[C@H]1[C@H](C)[C@H]1O[C@@]2(CC[C@@](C)([C@H]3CC[C@@](C)([C@@H]4O[C@@H]([C@H]5O[C@](C)(O)[C@H](C)C[C@@H]5C)C[C@@H]4OC4C[C@H](OC)[C@@H](OC)[C@H](C)O4)O3)O2)C[C@H](O)[C@H]1C` (some centres not stated), the Potency was 16.4 µM (active).

`O=C(Nc1ccc(S(=O)(=O)N2CCOCC2)cc1)c1cc(Cl)ccc1NS(=O)(=O)c1ccc(Cl)s1`: the max response is -23.1% (inactive).

On to `CN1[C@@H]2CC[C@H]1CC(NC(=O)n1c(=O)[nH]c3ccccc31)C2` (some centres not stated), for which the max response is -6.43% (inactive).

`O=C(O)Cc1ccccc1Oc1ccc(Cl)cc1Cl`: the call was inactive.
